Data published in PubChem BioAssay (EPA / NIEHS).
Where “and” joins values, the source holds several entries; their conditions need not be identical. Equal values may be shown once. Inconclusive results are not listed. A structure can be active in one record and inactive in another. Calls of active or inactive are those of the source. How the source made its calls: active means hit-call score of the fitted dose curve at least 0.9, where 1 is the maximum; inconclusive means response in the unintended direction; inactive means score below 0.9.

tested on: frog Estrogen Receptor (ER2), gene 100174814; assay: ATG_frER2_XSP2: Attagene TRANS-FACTORIAL Multi-Species (XSP2) HepG2 Assay for frog Estrogen Receptor (ER2) (AID 2283828)
Description: ATG_XSP2_multi-species_TRANS is a cell-based, multiplexed assay created by modifying the existing Attagene TRANS-FACTORIAL system to include a panel of nuclear receptors from some or all the following species: human (Homo sapiens), mouse (Mus musculus), frog (Xenopus laevis), zebrafish (Danio rerio), chicken (Gallus gallus), and turtle (Chrysemys picta). The ECOTOX-FACTORIAL format uses HepG2, a human liver cell line, with measurements taken at 24 hours after chemical dosing in a 24-well plate. Xsp2 included 3 nM 6-alpha-fluorotestosterone and 1.5 nM norgestrel to stimulate the androgen receptor.ATG_frER2_XSP2 is one of 29 assay components measured or calculated from the ATG_XSP2_multi-species_TRANS assay. It is designed to make measurements of mRNA induction, a form of inducible reporter, as detected with fluorescence intensity signals by Reverse transcription polymerase chain reaction (RT-PCR) and Capillary electrophoresis technology.The assay endpoint ATG_frER2_XSP2 was analyzed in the positive analysis fitting direction relative to DMSO as the negative control and baseline of activity. Using a type of inducible reporter, measures of mRNA for gain-of-signal activity can be used to understand the reporter gene at the transcription factor-level as they relate to the gene ER. Furthermore, this assay endpoint can be referred to as a primary readout, because this assay has produced multiple assay endpoints where this one serves a reporter gene function. To generalize the intended target to other relatable targets, this assay endpoint is annotated to the nuclear receptor intended target family, where the subfamily is steroidal.
Human liver HepG2 cells are transiently transfected with multiple reporter transcription units (MRTUs) in 6-well plates using FuGene 6 reagent (Roche; 3 ml FuGene/1 mg DNA). The MRTU constructs are regulated by a cis-regulating element (promoter). […] A major difference between the CIS and TRANS system is that in CIS activities of endogenous TFs are measured, whereas the TRANS assay evaluates changes in activities of exogenous, chimeric NR-Gal4 proteins. […] At the end of 24 hour incubation, total RNA was isolated using TriZol reagent (Invitrogen). The isolated RNA is then reverse-transcribed using oligo(dT) primer and Mo-MLV reverse transcriptase (Invitrogen) with DNAse I (Ambion) treatment for 30 min. The one-tenth of the produced cDNA was amplified by PCR using Taq DNA polymerase (Invitrogen) and two reporter sequence-specific primers. The PCR products were fluorescently labeled by primer extension with 6-arboxyfluorescein (6-FAM) 5'-labeled reporter sequence-specific primer (2 min at 95 C, 20 s at 68 C and 10 min at 72 C) and these products were digested with 5U of HpaI (New England Biolabs) for 2h at 37 C. The fragments were purified using Qiaquick PCR columns (Qiagen), analyzed on an ABI 3130xL genetic analyzer (Applied Biosystems) with peak positions identified by using a set of X-rhodamine (ROX)-labeled MapMarker1000 molecular weight standards (BioVentures). The raw capillary electrophoresis data was processed using Attagraph software (Attagene).

| SMILES | AC50 | outcome |
| --- | --- | --- |
| CCCCC(CC)CN1C(=O)C2C3C=CC(C3)C2C1=O (stereo unspecified) | 146 µM (active) | – |
| CCCCC(CC)COC(=O)c1ccccc1C(=O)O (stereo unspecified) | 33.2 µM (active) | – |
| CC(C)(c1ccc(O)cc1)c1ccc(O)cc1 | – | inactive |
| Oc1ccc(C(c2ccc(O)cc2)C(Cl)(Cl)Cl)cc1 | – | inactive |
| CN(C)C(=O)Nc1ccc(Cl)c(Cl)c1 | 33.8 µM (active) | inactive |
| CCN(Cc1c(F)cccc1Cl)c1c([N+](=O)[O-])cc(C(F)(F)F)cc1[N+](=O)[O-] | 10.1 µM (active) and 2.8 µM (active) | – |
| N[C@@H](Cc1cc(I)c(Oc2ccc(O)c(I)c2)c(I)c1)C(=O)O | 4.9 µM (active) | inactive |
| CC(=O)S[C@@H]1CC2=CC(=O)CC[C@]2(C)[C@H]2CC[C@@]3(C)[C@@H](CC[C@@]34CCC(=O)O4)[C@H]12 | – | inactive |
| CC(C)CCCCCCc1ccc(O)cc1 | 1.19 µM (active) | – |
| C=CCOC(Cn1ccnc1)c1ccc(Cl)cc1Cl (stereo unspecified) | – | inactive |
| C#C[C@]1(O)CC[C@H]2[C@@H]3CCC4=CC(=O)CC[C@@H]4[C@H]3CC[C@@]21CC | – | inactive |
| CC1(C)C(C=C(Cl)Cl)C1C(=O)OCc1cccc(Oc2ccccc2)c1 (stereo unspecified) | 34.8 µM (active) | – |
| CSC(=O)c1cccc2nnsc12 | – | inactive |
| O=C(c1ccc(O)cc1O)c1ccc(O)cc1O | 2.72 µM (active) | – |
